Shown are actives, neighbours in structure and some others; about 6.2% of the full set was active somewhere.
KinaseGlo FLuc – Kinase-Glo luciferase inhibition (counter-screen); Kinase-Glo luciferase, ATP luminescence, 8 min; Potency, µM (top dose mostly 38.3 µM), for inactives: top-dose activity change, negative = inhibition, most hits filed as inhibitors; 200,000 tested, 0.28% active; note: nearly all actives have a fitted effect of over 60% in size
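Substrate mix (final 50 mM imidazole pH 7.2, 50 mM KCl, 7 mM MgCl2, 10 uM ATP, 0.01% Tween 20, 0.05% BSA) plus pin-tool compound, then Kinase-Glo detection mix; 8 min ambient, luminescence read.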
Gal4-VP16 FLuc – counter-screen for ROR gamma inhibitors: Gal4-VP16 reporter; Drosophila S2 Gal4-VP16 UAS-luciferase, luminescence, 20 h; Potency, µM (series often up to 53.6 µM), inactives show at the highest dose activity, negative = inhibition, most hits filed as inhibitors; 310,000 tested, 3.5% active;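 note: Gal4-VP16 expression switched on by copper sulfate through the metallothionein promoter; nearly all actives have a fitted effect of over 50% in size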
RORgamma inh – inhibitors of mouse ROR gamma transcriptional activity; Drosophila S2 Gal4-RORgamma UAS-luciferase reporter, 20 h; Potency, µM (doses to about 53.6 µM), without a hit: at the top dose activity change, negative = inhibition, usual class: inhibitors; 310,000 tested, 5.4% active; note: nearly all actives have a fitted effect of over 60% in size
Target sequence (P51450 whole entry, looked up, the tested form may be a part): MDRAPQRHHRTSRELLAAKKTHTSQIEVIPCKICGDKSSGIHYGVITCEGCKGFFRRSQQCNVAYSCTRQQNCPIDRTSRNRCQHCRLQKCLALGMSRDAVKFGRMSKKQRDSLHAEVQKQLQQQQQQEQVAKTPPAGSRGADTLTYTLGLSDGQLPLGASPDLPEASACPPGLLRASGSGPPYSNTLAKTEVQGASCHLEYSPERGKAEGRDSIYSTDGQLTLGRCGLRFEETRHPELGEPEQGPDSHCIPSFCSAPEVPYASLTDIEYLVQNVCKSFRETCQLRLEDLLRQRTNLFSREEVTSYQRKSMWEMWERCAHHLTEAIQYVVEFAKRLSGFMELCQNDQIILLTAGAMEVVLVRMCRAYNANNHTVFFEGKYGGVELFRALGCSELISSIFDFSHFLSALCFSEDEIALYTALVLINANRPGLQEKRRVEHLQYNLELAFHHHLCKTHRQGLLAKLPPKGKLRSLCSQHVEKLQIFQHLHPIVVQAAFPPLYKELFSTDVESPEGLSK
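Drosophila S2 cells stably expressing Gal4-DBD/mouse RORγ fusion under metallothionein promoter plus UAS-luciferase; compound 1 h, then 700 uM CuSO4 induction for 20 h at ambient temperature; inhibition read as reduced luminescence.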
Active calls of the source: *; ? = inconclusive; . = not tested or not shown; [ ] = another dose, or the depositor's remark. Calls come from the whole dose curve; as a rule, active = well fitted curve in the direction sought with a large enough effect; inconclusive = small, poorly fitted or top-dose-only effect, or another doubt; inactive = no such curve, though single readings can be large; an effect the other way counts as inactive or inconclusive. % is set by controls: 0 for no effect and ±100 for the full control effect; potency is the fitted concentration of half-maximal effect.

SMILES | KinaseGlo FLuc | Gal4-VP16 FLuc | RORgamma inh
CNC(=S)N/N=C/c1ccccc1Cl | -1% | 5.6µM* | 4µM*
COc1ccc(NC(=S)NCc2cccnc2)cc1 | . | -21% | -1%
Cc1cccc(-c2nc3cc(NC(=O)C4CCCO4)ccc3o2)c1 (stereo not given) | ? | ? | 0.28µM*
COc1ccc(-c2nc(CS(=O)CC(=O)NCCCN3CCOCC3)c(C)o2)cc1OC (stereo not given) | . | 14% | 3%
Cc1ccc(NC(=O)Nc2c(C)n(C)n(-c3ccccc3)c2=O)cc1 | . | 18% | 6%
COC(=O)CN1C(=O)S/C(=C/c2ccc(N3CCCCC3)o2)C1=O | -7% | 5µM* | ?
FC(F)(F)c1cccc(NC(=S)NNC(=S)NCc2ccccc2)c1 | -2% | ? | ?
CSc1nc2ccccc2cc1/C=C(\C#N)c1cccc(Cl)c1 | -3% | -5% | -36%
Nc1nnc(SCC(=O)c2ccccc2)s1 | 0% | -14% | -3%
COc1ccc(C2CC(c3ccc(F)cc3)n3nc(NS(C)(=O)=O)nc3N2)cc1 (stereo not given) | . | -2% | 5%
C=CCOc1ccc2ccccc2c1CNn1cn[nH]c1=S | . | ? | -23%[1.91 µM]
Cc1c(C(=O)Oc2cccc3cccnc23)oc2ccccc12 | 0% | 6.3µM* | 3.2µM*
COc1ccc([N+](=O)[O-])cc1NC(=S)NC(=O)C(C)(C)C | -1% | -16% | ?
CC(C)C(=O)N1CCN(c2c(Cl)cccc2[N+](=O)[O-])CC1 | -3% | 7% | -3%
COc1ccc(CN(CC2CCC(C(=O)O)CC2)C(=S)Nc2cc(C)cc(C)c2)cc1 (stereo not given) | . | -17% | ?
Cc1ccc(C#CC[N+]2(CC#Cc3ccc(C)cc3)CCCCC2)cc1 | 2% | 7.1µM* | ?
O=C(O)C(CC1CCCCC1)N1CCS(=O)(=O)CC1 (stereo not given) | 1% | -10% | -10%
Cc1cc(NCc2ccccn2)n2nc(C)c(-c3ccc(Cl)cc3)c2n1 | . | 0.71µM* | 0.063µM*
CC(C)C[C@@H](CC(=O)N[C@@H](CCC(=O)O)CC(=O)O)NC(=O)[C@@H]1CNCC[C@H]1NC(=O)C[C@H](CCCN)NC(=O)C[C@H](CO)NC(=O)[C@@H]1CNCC[C@H]1N | -1% | 5% | -28%
CCC(=O)NC(c1cccs1)c1cc(Cl)c2cccnc2c1O (stereo not given) | 0% | -9% | 23%
C/C(=N\N=C1\NC(=O)CS1)c1cccs1 | -3% | -5% | ?
CCn1cc(C(=O)O)c(=O)c2cnc(N3CCN(C(=S)Nc4ccc(F)cc4)CC3)nc21 | . | -9% | 24%
C=CCNC(=S)Nc1ccc(C(N)=O)cc1 | -2% | -2% | 0%
Cc1ccccc1OCC(=O)N/N=C/c1ccc(N2CCOCC2)o1 | . | 6.3µM* | 14µM*
COCCNC(=O)C1(CC(C)C)C=CCN1C(C)=O (stereo not given) | 3% | 27% | 31%
SMILES | KinaseGlo FLuc | Gal4-VP16 FLuc | RORgamma inh
O=C(Nc1ccccc1F)c1cc(S(=O)(=O)N2CCOCC2)cs1 | . | 18% | 40%
Oc1ccc(C[C@@H]2CNC(=S)N2CCCCC2CCCCC2)cc1 | . | ? | 8.9µM*
CC(=O)c1ccc(NC(=O)c2ccc([N+](=O)[O-])o2)cc1 | . | 13µM* | 6.3µM*
O=C(c1ccccc1)N1CCC2(CC1)NCCc1[nH]cnc12 | . | 6% | -10%
CCOc1ccccc1NC(=S)NC(=O)C1CCCCC1 | . | 6.3µM* | 5.6µM*
Cc1ccc(SC(C)C(=O)N2CCC(C(N)=O)CC2)cc1 (stereo not given) | 1% | -1% | 3%
CCCCN(C(=O)c1cccc(S(=O)(=O)N2CC(C)OC(C)C2)c1)c1c(N)n(CC(C)C)c(=O)[nH]c1=O (stereo not given) | . | -9% | 0%
C1=Nc2c(Nc3ccccc3)ncnc2Oc2ccccc21 | -4% | 9% | 5%
O=C(O)c1ccc(C2CCCCC2)cn1 | 1% | ? | 7.9µM*
COc1ccc(CCNC(=O)c2ccccc2NC(=O)C2=C(C)OCCS2)c(OC)c1 | . | -5% | ?
CC(CN1CCOCC1)OC(=O)c1ccccc1Cl (stereo not given) | . | 7% | -37%
CCCCSc1nc(C)c(CC(=O)OC)c(=O)[nH]1 | 0% | -3% | -4%
COCCOC(=O)c1c(C)nc(SCC(=O)Nc2ccc(OC)cc2)c(C#N)c1-c1ccco1 | -1% | -6% | -3%
O=C(Nc1nnc(-c2ccco2)o1)c1ccc2ccccc2c1 | -4% | 1.1µM* | 1.4µM*
O=C(Nc1ccccc1)N(CCN1CCOCC1)Cc1cccc(Cl)c1 | . | 11% | 43%
Cc1ccc(NC(=O)CSc2nn(-c3ccccc3)c(=S)s2)cc1S(=O)(=O)N(C)C | 3% | 14µM* | ?
CC1=CC(C)(C)n2c(O)c(N=N)c3cc(C)cc1c32 | -3% | -16% | -11%
CCCC[C@H](NC(=O)[C@@H]1CCCN1C(=O)[C@H]1CCCN1C(=O)[C@H](Cc1ccccc1)NC(=O)[C@@H](Cc1c[nH]c2ccccc12)NC(=O)[C@H](C)NC(=O)[C@H](CCCN=C(N)N)NC(=O)OC(C)(C)C)C(N)=O | . | -2% | 12%
C=C(C)Cn1cnc2cc(C)c(C)cc21 | -3% | -2% | 11µM*
COc1ccc(Br)cc1CNc1ccc2[nH]c(=O)[nH]c2c1 | 2% | -13% | 3%
CCNC(=S)N1CCN(S(=O)(=O)c2ccc(C)cc2)CC1 | 6% | 7% | 9%
Cc1cccc(C(=O)N[C@H](C(=O)Nc2nc3ccccc3[nH]2)C(C)C)c1 | 2% | ? | ?
CC1=CC(C)(C)n2c(O)c(N=NC(N)=S)c3c(C)c(C)cc1c32 | . | 6% | 6%
COc1cc(OC)c(OC)cc1/C=N/n1c(COc2ccccc2)n[nH]c1=S | . | -9% | -39%
COc1ccc(NC(=O)CC(C)NCCCN2CCCC2=O)cc1 (stereo not given) | . | -2% | -2%
SMILES | KinaseGlo FLuc | Gal4-VP16 FLuc | RORgamma inh
COC(=O)c1ccccc1S(=O)(=O)N1Cc2cc([N+](=O)[O-])ccc2Oc2ccccc21 | -1% | -1% | -21%
Fc1ccc(/C=N/NC(=S)Nc2cccnc2)cc1 | -9% | 0.35µM* | 4.5µM*
COC(=O)c1ccccc1NC(=S)NC(=O)c1ccccc1 | -1% | ? | 1µM*
Cc1cc(C)nc(N/N=C/c2ccccc2OCc2ccc([N+](=O)[O-])cc2)n1 | 0% | ? | 14µM*
COc1ccc(CCNc2nc3ccccc3n3nnnc23)cc1OC | 0% | 1% | 1%
O=C(NNC(=O)c1cccc(Br)c1)Nc1ccc(Cl)cc1 | 0% | 5% | -20%
COc1cc(OC)cc(C(=O)NC(=S)Nc2ccc(N3CCCC3)cc2)c1 | -1% | ? | 3.2µM*
CCCC[C@]12Cc3cc(C#N)ccc3C(O1)c1c(cc(C)n(Cc3ccccc3)c1=O)O2 | . | -6%[10 µM] | -8%[10 µM]
COCCNC(=O)c1ccc(CS(=O)(=O)c2cccc(C(F)(F)F)c2)o1 | . | 12% | 23%
CCN(CC)S(=O)(=O)c1ccc(N2CCOCC2)c(NS(=O)(=O)c2cc(C(C)(C)C)ccc2C)c1 | -1% | -14% | 22%
O=[N+]([O-])c1ccc(-c2ccc(/C=N/O)o2)cc1 | . | 22% | 3%
CCCOC(C(=O)OC1CCN(C)CC1)(c1ccccc1)c1ccccc1 | . | 1% | -25%
Cc1ccc2c(Cl)cc(Cl)c(OCC(=O)N3CCCC3)c2n1 | 1% | ? | 14µM*
Cc1ccc(C)c(NC(=S)N2CCC(c3nc4ccccc4s3)CC2)c1 | -3% | 6.3µM* | 2.8µM*

Screens (PubChem BioAssay)
